Results from PubChem BioAssay (EPA / NIEHS).
Results filed as inconclusive are left out. The source made the active and inactive calls. The calls were made as follows, unless noted: active = hit-call score of the fitted dose curve at least 0.9, where 1 is the maximum; inactive = score below 0.9.

Columns and labels:
[1] = target: Paired box protein Pax-6 (Homo sapiens) (UniProt P26367); test: ATG_Pax6_CIS: Attagene CIS-FACTORIAL HepG2 Assay for human Paired Box 6 (PAX6) (AID 2282956); details: HepG2 CIS-FACTORIAL PAX6 reporter transcription, RNA readout; actives raise or lower the signal
In short: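 Readout: reporter transcript fluorescence after RT-PCR and capillary electrophoresis. Cells: HepG2, transiently transfected with cis-regulated MRTUs. Exposure 24 h. Gain or loss of signal fitted bidirectionally relative to DMSO.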

[2] = ATG_PXRE_CIS: Attagene CIS-FACTORIAL HepG2 Assay for human Pregnane X Receptor Element (PXRE) (AID 2282957); details: HepG2 Attagene CIS-FACTORIAL PXRE reporter, mRNA; actives raise or lower the signal
In short: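 Reporter transcripts under endogenous PXR-responsive cis-regulation quantified from total RNA of transfected HepG2 cells 24 h post-dosing, via RT-PCR with fluorescent primer extension and capillary electrophoresis. Gain or loss of signal fitted against DMSO baseline.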

[3] = ATG_PPRE_CIS: Attagene CIS-FACTORIAL HepG2 Assay for human Peroxisome Proliferator-activated Response Element (PPRE) (AID 2282958); details: HepG2 PPRE cis-element reporter, Attagene transcription factor profiling; actives raise or lower the signal
In short: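 HepG2 cells transiently transfected with multiplexed cis-element reporter units measure endogenous transcription factor activity. After 24 h compound exposure, reporter mRNA is quantified by RT-PCR, 6-FAM labeling, HpaI digestion and capillary electrophoresis; bidirectional fits are made against DMSO baseline.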

[4] = ATG_RORE_CIS: Attagene CIS-FACTORIAL HepG2 Assay for human RAR-related Orphan Receptor Element (RORE) (AID 2282959); details: HepG2 Attagene cis-factorial RORE reporter, mRNA; actives raise or lower the signal
In short: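 HepG2 cells transiently transfected with multiple cis-element reporter transcription units, exposed to chemical for 24 h. Reporter mRNA quantified by RT-PCR, 6-FAM primer-extension labeling, HpaI digestion and capillary electrophoresis; bidirectional fit versus DMSO baseline.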

[5] = ATG_Sox_CIS: Attagene CIS-FACTORIAL HepG2 Assay for human SRY-box transcription factor (SOX) (AID 2282960); details: HepG2 Attagene cis-factorial SOX reporter, mRNA; actives raise or lower the signal
In short: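 HepG2 cells transiently transfected with cis-element-driven multiple reporter transcription units, dosed 24 h; reporter mRNA measured by RT-PCR, FAM labelling, HpaI digestion and capillary electrophoresis. Bidirectional fit versus DMSO baseline.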

[6] = target: Transcription factor Sp1 (Homo sapiens) (UniProt P08047); test: ATG_Sp1_CIS: Attagene CIS-FACTORIAL HepG2 Assay for human Specificity Protein 1 (Sp1) (AID 2282961); details: HepG2 Sp1 cis-reporter transcription, actives raise or lower the signal
In short: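 HepG2 cells transiently transfected with multiple reporter transcription units driven by cis-regulatory elements; Sp1-responsive reporter mRNA measured 24 h after dosing by RT-PCR and capillary electrophoresis fluorescence, fitted bidirectionally against DMSO baseline.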

[7] = ATG_SREBP_CIS: Attagene CIS-FACTORIAL HepG2 Assay for human Sterol Regulatory Element Binding (SREBP) (AID 2282962); details: HepG2 Attagene cis-factorial SREBP reporter, mRNA; actives raise or lower the signal
In short: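 Readout: fluorescent reporter-transcript peaks resolved by capillary electrophoresis after RT-PCR. Cells were human HepG2 carrying transfected cis-promoter reporter constructs, dosed for 24 h. Gain or loss of signal was fitted against DMSO controls.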

[8] = target: Signal transducer and activator of transcription 3 (Homo sapiens) (UniProt P40763); test: ATG_STAT3_CIS: Attagene CIS-FACTORIAL HepG2 Assay for human Signal Transducer and Activator of Transcription 3 (STAT3) (AID 2282963); details: HepG2, Attagene cis-factorial STAT3 reporter transcription; actives raise or lower the signal
In short: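 Fluorescence intensity of 6-FAM-labelled reporter fragments, separated by capillary electrophoresis after RT-PCR, gave the signal. Cells were HepG2 transfected with cis-element reporter units and treated 24 h; fitting was bidirectional relative to DMSO.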

[9] = ATG_TA_CIS: Attagene CIS-FACTORIAL HepG2 Assay for human TA Basal Promoter (AID 2282964); details: HepG2 Attagene CIS-factorial TA basal promoter reporter; actives raise or lower the signal
In short: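 Transfected HepG2, 24 h compound exposure; RNA → RT-PCR → FAM primer extension → HpaI cut → CE fluorescence. Gain/loss-of-signal fitted against DMSO negative control. Background-control readout.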

[10] = ATG_TCF_b_cat_CIS: Attagene CIS-FACTORIAL HepG2 Assay for human T-Cell-Factor with beta-catenin (TCF/b-cat) (AID 2282965); details: HepG2 TCF/beta-catenin cis-reporter transcription, actives raise or lower the signal
In short: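 HepG2, transient MRTU transfection, cis-element-driven reporters (endogenous TFs). 24 h compound exposure. Readout: reporter mRNA by RT-PCR + 6-FAM primer extension, HpaI digest, capillary electrophoresis. Gain/loss fit vs DMSO baseline.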

[11] = ATG_TAL_CIS: Attagene CIS-FACTORIAL HepG2 Assay for human TAL Basal Promoter (AID 2282966); details: HepG2 Attagene cis-factorial TAL promoter reporter; actives raise or lower the signal;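 also: background control endpoint measuring basal TAL promoter reporter mRNA not a specific factor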
In short: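 Background-control endpoint: basal TAL promoter reporter transcripts in transiently transfected HepG2, measured 24 h after dosing. Read-out by RT-PCR with fluorescent primer extension and capillary electrophoresis; gain or loss of signal fitted relative to DMSO.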

[12] = ATG_TGFb_CIS: Attagene CIS-FACTORIAL HepG2 Assay for human Transforming Growth Factor (TGF) (AID 2282967); details: HepG2 Attagene CIS TGFb reporter, mRNA transcription; actives raise or lower the signal
In short: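 Readout: fluorescently labeled reporter cDNA fragments resolved by capillary electrophoresis after RT-PCR. Transfected HepG2 cells dosed for 24 h; endogenous TF activity at TGFB1-linked cis element; gain or loss fitted relative to DMSO.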

[13] = ATG_VDRE_CIS: Attagene CIS-FACTORIAL HepG2 Assay for human Vitamin D Receptor Element (VDRE) (AID 2282968); details: HepG2 VDRE cis-reporter transcription, actives raise or lower the signal
In short: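 Compounds were applied for 24 h to HepG2 cells transfected with promoter-regulated reporter units. Total RNA was reverse-transcribed, and reporter amplicons were fluorescently labelled and sized by capillary electrophoresis.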

[14] = target: X-box-binding protein 1 (Homo sapiens) (UniProt P17861); test: ATG_Xbp1_CIS: Attagene CIS-FACTORIAL HepG2 Assay for human X-box Binding Protein 1 (XBP1) (AID 2282972); details: HepG2 XBP1 cis-element reporter, Attagene multiplex; actives raise or lower the signal
In short: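 Read-out: fluorescent reporter mRNA fragments resolved by capillary electrophoresis after RT-PCR. Human HepG2 liver cells carried transfected cis-promoter reporter units and were exposed to chemicals for 24 hours. Gain or loss of signal fitted relative to DMSO baseline.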

[15] = ATG_M_19_TRANS: Attagene TRANS-FACTORIAL HepG2 Assay for M19 Transcription Factor (Internal Marker) (AID 2282974; active = hit-call score of the fitted dose curve at least 0.9, where 1 is the maximum); details: HepG2 Attagene TRANS-FACTORIAL M19 internal marker reporter
In short: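 HepG2 cells transiently transfected with multiple GAL4-UAS reporter transcription units were exposed to chemicals for 24 h. Reporter mRNA was read by RT-PCR, 6-FAM primer extension, HpaI digestion and capillary electrophoresis; gain of signal fitted relative to DMSO.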

[16] = target: Estrogen-related receptor gamma (Homo sapiens) (UniProt P62508); test: ATG_ERRg_TRANS: Attagene TRANS-FACTORIAL HepG2 Assay for human Estrogen-Related Receptor gamma (ERRg) (AID 2282977; active = hit-call score of the fitted dose curve at least 0.9, where 1 is the maximum;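 also: hits increase reporter signal over DMSO so potencies reflect activators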); details: HepG2 Attagene TRANS reporter, ERRg transactivation
In short: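 Induction of reporter transcripts through a chimeric NR-Gal4 protein is quantified in transfected human HepG2 liver cells after 24 h chemical exposure, using RT-PCR with capillary electrophoresis detection and DMSO as baseline.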

[17] = target: Steroid hormone receptor ERR1 (Homo sapiens) (UniProt P11474); test: ATG_ERRa_TRANS: Attagene TRANS-FACTORIAL HepG2 Assay for human Estrogen-Related Receptor alpha (ERRa) (AID 2282971; active = hit-call score of the fitted dose curve at least 0.9, where 1 is the maximum); details: HepG2 Attagene TRANS reporter, ERRa transactivation
In short: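 Reporter transcripts from ERRa-Gal4 chimera activity measured in transiently transfected human HepG2 cells 24 hours after dosing, using RT-PCR with 6-FAM primer extension, HpaI digestion and capillary electrophoresis; DMSO is baseline.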

[18] = target: Glucocorticoid receptor (Homo sapiens) (UniProt P04150); test: ATG_GR_TRANS: Attagene TRANS-FACTORIAL HepG2 Assay for human Glucocorticoid Receptor (GR) (AID 2282978; active = hit-call score of the fitted dose curve at least 0.9, where 1 is the maximum;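 also: activators score as hits since higher reporter transcript over DMSO is fitted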); details: HepG2 Attagene TRANS GR reporter, mRNA transcription
In short: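 HepG2 cells transiently transfected with multiplexed reporter units in which chimeric NR-GAL4 proteins drive GAL4-UAS reporters; 24 h compound exposure. Reporter mRNA measured by RT-PCR, 6-FAM labelling, HpaI digestion and capillary electrophoresis; gain-of-signal fitted versus DMSO.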

[19] = ATG_GAL4_TRANS: Attagene TRANS-FACTORIAL HepG2 Assay for GAL4 (Internal Marker) (AID 2282976; active = hit-call score of the fitted dose curve at least 0.9, where 1 is the maximum); details: HepG2 Attagene TRANS GAL4 internal marker reporter
In short: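 In transfected human HepG2 liver cells dosed 24 h, GAL4 reporter mRNA serves as a baseline marker. Detection by RT-PCR with fluorescent capillary electrophoresis, activity fitted upward relative to DMSO.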

[20] = target: Nuclear receptor subfamily 1 group I member 3 (Homo sapiens) (UniProt Q14994); test: ATG_CAR_TRANS: Attagene TRANS-FACTORIAL HepG2 Assay for human Constitutive Androstane Receptor (CAR) (AID 2282969; active = hit-call score of the fitted dose curve at least 0.9, where 1 is the maximum;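 also: activators raise reporter mRNA above DMSO so AC50 marks induction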); details: HepG2 Attagene TRANS-FACTORIAL CAR reporter
In short: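 Transiently transfected HepG2, multiplex TRANS reporters (CAR-Gal4 chimera driving GAL4-UAS reporter). 24 h dosing. Readout: reporter transcript by RT-PCR + capillary electrophoresis, fluorescence intensity; positive direction vs DMSO.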

Measured: AC50

Glucocorticoid receptor (Homo sapiens), sequence (P04150 whole entry, looked up, the tested form may be a part): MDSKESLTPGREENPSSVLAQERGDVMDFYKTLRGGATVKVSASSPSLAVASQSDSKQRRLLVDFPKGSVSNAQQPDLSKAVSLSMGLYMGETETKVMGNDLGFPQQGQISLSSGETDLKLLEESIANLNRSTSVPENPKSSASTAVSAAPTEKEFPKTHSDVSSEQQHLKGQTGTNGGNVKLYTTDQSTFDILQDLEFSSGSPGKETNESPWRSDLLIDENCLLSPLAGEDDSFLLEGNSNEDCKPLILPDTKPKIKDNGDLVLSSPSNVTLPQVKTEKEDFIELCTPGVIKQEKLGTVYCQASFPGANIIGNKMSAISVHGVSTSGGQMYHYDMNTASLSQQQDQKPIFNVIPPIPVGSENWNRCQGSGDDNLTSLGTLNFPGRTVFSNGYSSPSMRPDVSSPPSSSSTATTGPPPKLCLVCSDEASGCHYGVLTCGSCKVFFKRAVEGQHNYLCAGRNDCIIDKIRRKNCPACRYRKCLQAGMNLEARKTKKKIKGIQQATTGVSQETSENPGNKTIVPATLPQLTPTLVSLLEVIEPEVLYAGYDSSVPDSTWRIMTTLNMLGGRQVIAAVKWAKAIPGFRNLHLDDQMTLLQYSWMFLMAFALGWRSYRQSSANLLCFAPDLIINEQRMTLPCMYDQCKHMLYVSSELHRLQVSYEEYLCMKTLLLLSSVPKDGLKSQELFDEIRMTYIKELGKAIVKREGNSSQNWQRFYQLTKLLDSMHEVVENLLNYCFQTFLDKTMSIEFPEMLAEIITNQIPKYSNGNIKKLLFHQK
Transcription factor Sp1 (Homo sapiens), sequence (P08047 whole entry, looked up): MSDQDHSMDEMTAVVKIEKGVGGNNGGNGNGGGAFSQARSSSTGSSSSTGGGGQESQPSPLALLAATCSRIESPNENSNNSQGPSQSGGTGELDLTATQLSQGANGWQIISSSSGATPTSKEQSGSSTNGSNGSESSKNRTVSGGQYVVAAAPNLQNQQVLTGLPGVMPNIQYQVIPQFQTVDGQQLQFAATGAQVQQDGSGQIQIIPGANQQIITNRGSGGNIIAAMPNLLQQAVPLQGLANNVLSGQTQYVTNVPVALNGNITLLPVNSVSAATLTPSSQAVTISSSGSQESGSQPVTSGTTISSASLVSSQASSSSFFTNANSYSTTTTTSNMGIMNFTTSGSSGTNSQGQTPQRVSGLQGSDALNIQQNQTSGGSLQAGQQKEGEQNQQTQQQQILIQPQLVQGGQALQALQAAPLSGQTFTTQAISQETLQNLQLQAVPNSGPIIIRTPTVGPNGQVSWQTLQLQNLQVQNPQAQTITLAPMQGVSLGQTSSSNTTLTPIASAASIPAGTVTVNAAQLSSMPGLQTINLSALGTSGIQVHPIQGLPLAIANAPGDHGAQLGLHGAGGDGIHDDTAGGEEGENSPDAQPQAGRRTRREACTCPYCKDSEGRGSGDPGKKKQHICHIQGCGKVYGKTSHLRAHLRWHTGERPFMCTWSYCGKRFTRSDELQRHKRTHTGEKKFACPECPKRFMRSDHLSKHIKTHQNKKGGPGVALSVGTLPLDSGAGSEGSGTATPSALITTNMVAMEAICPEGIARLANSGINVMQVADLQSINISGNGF
Paired box protein Pax-6 (Homo sapiens), sequence (P26367 whole entry, looked up): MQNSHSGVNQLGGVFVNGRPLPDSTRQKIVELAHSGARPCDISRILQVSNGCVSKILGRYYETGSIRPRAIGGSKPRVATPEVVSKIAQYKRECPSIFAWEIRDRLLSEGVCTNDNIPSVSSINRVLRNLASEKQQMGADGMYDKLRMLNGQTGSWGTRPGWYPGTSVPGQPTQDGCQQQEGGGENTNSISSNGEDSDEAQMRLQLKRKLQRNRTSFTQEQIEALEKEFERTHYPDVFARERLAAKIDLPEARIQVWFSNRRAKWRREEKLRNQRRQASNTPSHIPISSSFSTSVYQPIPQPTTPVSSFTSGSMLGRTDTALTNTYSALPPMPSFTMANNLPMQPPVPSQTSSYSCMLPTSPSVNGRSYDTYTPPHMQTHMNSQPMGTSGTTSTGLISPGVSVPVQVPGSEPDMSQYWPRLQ
Estrogen-related receptor gamma (Homo sapiens), sequence (P62508 whole entry, looked up, the tested form may be a part): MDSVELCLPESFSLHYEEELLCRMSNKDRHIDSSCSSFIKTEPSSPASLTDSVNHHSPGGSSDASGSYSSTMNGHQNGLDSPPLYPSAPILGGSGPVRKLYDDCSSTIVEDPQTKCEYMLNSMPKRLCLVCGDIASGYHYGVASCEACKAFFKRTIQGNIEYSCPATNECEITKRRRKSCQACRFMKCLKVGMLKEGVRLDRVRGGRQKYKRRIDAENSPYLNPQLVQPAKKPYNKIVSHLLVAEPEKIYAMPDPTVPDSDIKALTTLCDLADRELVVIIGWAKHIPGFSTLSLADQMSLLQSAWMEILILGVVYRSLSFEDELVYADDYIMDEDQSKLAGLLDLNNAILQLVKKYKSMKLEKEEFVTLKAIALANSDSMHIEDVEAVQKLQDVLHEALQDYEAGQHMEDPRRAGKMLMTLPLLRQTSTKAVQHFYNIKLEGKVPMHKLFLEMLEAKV
X-box-binding protein 1 (Homo sapiens), sequence (P17861 whole entry, looked up, the tested form may be a part): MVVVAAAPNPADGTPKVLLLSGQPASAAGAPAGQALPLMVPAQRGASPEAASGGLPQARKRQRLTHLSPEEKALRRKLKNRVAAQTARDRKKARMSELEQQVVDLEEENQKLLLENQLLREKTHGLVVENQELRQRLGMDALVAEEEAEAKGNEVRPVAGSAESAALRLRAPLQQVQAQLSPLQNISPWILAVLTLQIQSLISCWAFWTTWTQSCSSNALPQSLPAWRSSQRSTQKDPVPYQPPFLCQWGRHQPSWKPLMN
Steroid hormone receptor ERR1 (Homo sapiens), sequence (P11474 whole entry, looked up, the tested form may be a part): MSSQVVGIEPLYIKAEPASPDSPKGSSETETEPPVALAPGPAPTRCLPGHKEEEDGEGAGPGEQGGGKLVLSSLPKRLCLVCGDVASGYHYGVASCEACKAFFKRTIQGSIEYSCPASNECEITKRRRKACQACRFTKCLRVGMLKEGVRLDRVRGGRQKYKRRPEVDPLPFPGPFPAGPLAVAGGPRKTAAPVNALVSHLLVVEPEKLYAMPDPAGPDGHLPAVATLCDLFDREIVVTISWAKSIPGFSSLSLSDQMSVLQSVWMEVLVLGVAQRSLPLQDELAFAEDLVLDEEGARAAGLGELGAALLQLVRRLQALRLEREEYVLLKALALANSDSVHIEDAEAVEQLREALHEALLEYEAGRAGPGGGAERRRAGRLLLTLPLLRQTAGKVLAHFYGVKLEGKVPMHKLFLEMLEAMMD
Signal transducer and activator of transcription 3 (Homo sapiens), sequence (P40763 whole entry, looked up, the tested form may be a part): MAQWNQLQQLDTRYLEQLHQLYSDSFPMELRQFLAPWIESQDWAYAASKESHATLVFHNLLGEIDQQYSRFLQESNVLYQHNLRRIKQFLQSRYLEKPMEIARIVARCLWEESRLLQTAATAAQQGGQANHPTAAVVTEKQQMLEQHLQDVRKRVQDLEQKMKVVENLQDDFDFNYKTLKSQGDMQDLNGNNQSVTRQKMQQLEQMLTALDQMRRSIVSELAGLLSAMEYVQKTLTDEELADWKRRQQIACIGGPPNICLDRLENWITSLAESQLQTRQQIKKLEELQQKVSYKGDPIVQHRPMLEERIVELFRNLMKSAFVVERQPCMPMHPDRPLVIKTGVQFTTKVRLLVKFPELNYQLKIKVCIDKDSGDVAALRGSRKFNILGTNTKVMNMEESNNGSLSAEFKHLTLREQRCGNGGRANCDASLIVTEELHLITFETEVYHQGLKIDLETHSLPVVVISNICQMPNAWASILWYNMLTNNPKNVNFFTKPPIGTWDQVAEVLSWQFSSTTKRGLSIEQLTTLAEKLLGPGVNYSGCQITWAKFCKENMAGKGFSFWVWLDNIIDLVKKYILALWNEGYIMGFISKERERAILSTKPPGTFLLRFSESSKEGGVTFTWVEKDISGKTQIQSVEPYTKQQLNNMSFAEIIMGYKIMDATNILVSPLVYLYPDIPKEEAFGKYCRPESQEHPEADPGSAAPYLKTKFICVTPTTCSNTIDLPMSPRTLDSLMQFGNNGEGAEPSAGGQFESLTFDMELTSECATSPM
Nuclear receptor subfamily 1 group I member 3 (Homo sapiens), sequence (Q14994 whole entry, looked up, the tested form may be a part): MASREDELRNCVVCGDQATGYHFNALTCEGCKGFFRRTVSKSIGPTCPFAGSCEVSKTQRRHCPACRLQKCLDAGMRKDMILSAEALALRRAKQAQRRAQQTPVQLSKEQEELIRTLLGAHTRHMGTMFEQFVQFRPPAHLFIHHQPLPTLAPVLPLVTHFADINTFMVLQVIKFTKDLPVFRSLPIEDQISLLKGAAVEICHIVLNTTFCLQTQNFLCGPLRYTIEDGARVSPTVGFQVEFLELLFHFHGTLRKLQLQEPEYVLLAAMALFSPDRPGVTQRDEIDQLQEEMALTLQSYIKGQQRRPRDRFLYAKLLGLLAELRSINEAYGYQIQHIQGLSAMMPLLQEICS

COC(=O)c1ccc(C)cc1C1=NC(C)(C(C)C)C(=O)N1 (stereo unspecified) (tested in a mixture with another compound)
active: [2] 15.2 µM | [13] 26.8 µM
not listed: [17] | [18] | [19] | [20]
inactive: all other assays above

OCCCCC(O)CO (stereo unspecified)
not listed: [16] | [19] | [20]
inactive: all other assays above

O=C1OC(=O)c2c(Br)c(Br)c(Br)c(Br)c21
not listed: [15] | [16] | [17] | [18] | [20]
inactive: all other assays above

NCc1ccco1
not listed: [16] | [17] | [18] | [20]
inactive: all other assays above

C#CC(C)N(C)C(=O)Nc1ccc(Cl)cc1 (stereo unspecified)
active: [2] 8.86 µM
not listed: [14] | [15] | [16] | [18] | [19] | [20]
inactive: all other assays above

CCCCCCOC(=O)CCC
active: [2] 24.8 µM
not listed: [16] | [17] | [18] | [19] | [20]
inactive: all other assays above

CC(O)C1CCCCC1 (stereo unspecified)
not listed: [15] | [20]
inactive: all other assays above

CCOC(=O)COC(=O)c1cc(Oc2ccc(C(F)(F)F)cc2Cl)ccc1[N+](=O)[O-]
active: [2] 9.9 µM | [3] 12.4 µM | [4] 34.3 µM | [12] 144 µM | [13] 33.5 µM
not listed: [16] | [17] | [18] | [19]
inactive: all other assays above

CC(C)(C)c1ccc(C(=O)O)cc1
not listed: [16] | [17] | [18] | [20]
inactive: all other assays above

Cc1ncc[nH]1
not listed: [16] | [17] | [19] | [20]
inactive: all other assays above

CCCN(CCC)S(=O)(=O)c1ccc(C(=O)O)cc1
active: [2] 27.3 µM
not listed: [19] | [20]
inactive: all other assays above

COc1ccc(CCN2CCC(Nc3nc4ccccc4n3Cc3ccc(F)cc3)CC2)cc1
active: [7] 2.12 µM
not listed: [15] | [18] | [19] | [20]
inactive: all other assays above

CCCC(=O)OC(C)(C)Cc1ccccc1
active: [2] 27 µM | [3] 178 µM
not listed: [16] | [17] | [19] | [20]
inactive: all other assays above

CCCC1O[C@@H]2C[C@H]3[C@@H]4CCC5=CC(=O)C=C[C@]5(C)[C@H]4[C@@H](O)C[C@]3(C)[C@]2(C(=O)CO)O1 (stereo partly specified)
active: [2] 4.12 µM | [10] 100 µM | [12] 9.41 µM
not listed: [15] | [16] | [18] | [19] | [20]
inactive: all other assays above

CCCCCCCCCCCCCCN(CCO)CCO
active: [2] 2.92 µM | [6] 11.1 µM | [7] 7.35 µM
not listed: [15] | [16] | [17] | [18] | [19]
inactive: all other assays above

CN(C)CCOc1ccc(/C(=C(/CCCl)c2ccccc2)c2ccccc2)cc1
active: [2] 1.18 µM
not listed: [16] | [17] | [20]
inactive: all other assays above
